Measured values: PubChem BioAssay
Values joined by “and” are separate entries in the source; they are usually repeats but may differ in a detail not shown here. Equal entries are not always repeated. Active and inactive are the calls of the source.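 Rule for the calls, unless noted: active = thallium flux through the channel raised or lowered by more than 3 SD from vehicle-only wells, actives on both sides; inactive = the rest.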

Assays:
[1] = Wnt pathway potentiators raising nuclear beta-catenin – imaging, WNT3A-conditioned medium, mouse C2C12, NPC library, primary screen (AID 1117326; in the data active = nuclear beta-catenin stimulation mostly above about 4.2%, no sharp cut-off; inactive = mostly below about 10%); conditions: stronger effect = higher value
[2] = stimulators of insulin release from INS-1E, primary screen, cell-based, 5 mM glucose, NPC library (AID 1117329;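 active = compound raises insulin release from rat beta cells at 5 mM glucose, no numeric limit stated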); conditions: rat INS-1E insulin secretion, at 10 µM, stronger effect = higher value
[3] = growth inhibition of GSK3B-pretreated HCT116 cells – cell-based, CellTiter-Glo, 0.2 to 20 µM (AID 1117336;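 active = compounds lowering colon cancer cell viability after pretreatment blocking the GSK3B kinase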); conditions: HCT116 viability after GSK3B inhibitor, at 20 µM, stronger effect = higher value
[4] = inhibition of endothelial tube formation, primary screen, imaging, VEGF stimulated, CD31 staining, tube area, NPC library (AID 1117340;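 active = compound that reduces growth-factor-driven endothelial tube area in a mixed cell culture, no cutoff stated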); conditions: VEGF-stimulated ADSC/ECFC co-culture, at 10 µM, stronger effect = higher value
[5] = GLP1 release stimulators, primary, NCI-H716, NPC library (AID 1117341;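 active = compound raises GLP1 secretion from the human gut endocrine cells, with no numeric limit stated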); conditions: NCI-H716 cells, at 10 µM, stronger effect = higher value
[6] = HCT116 colon cancer cell growth inhibition, primary screen, CellTiter-Glo luminescence, NPC library (AID 1117342;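 active = compounds that lower survival of HCT116 colon cancer cells in the luminescence readout, no numeric limit stated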); conditions: at 20 µM (top of the series)
[7] = reduced SW480 viability measured with CellTiter-Glo, NPC library, primary (AID 1117343;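 active = compounds that lower viability of the colon cancer cells in the luminescence readout, with no numeric limit stated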); conditions: CellTiter-Glo luminescence; at 20 µM (top of the series)
[8] = NPC library primary testing for decreased DLD-1 cell viability via CellTiter-Glo (AID 1117346;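 active = compounds that lower survival of DLD-1 colon cancer cells in the luminescence readout, no cutoff given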); conditions: DLD-1 viability, CellTiter-Glo luminescence; at 20 µM (top of the series)
[9] = target: 6-phosphogluconate dehydrogenase, decarboxylating (Homo sapiens) (UniProt P52209); assay: inhibition of human phosphogluconate dehydrogenase – biochemical, recombinant enzyme, NADPH absorbance, primary screen (AID 1159550;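 active = at least 20% inhibition of 6-phosphogluconate dehydrogenase activity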); conditions: recombinant 6PGD, NADPH absorbance 341 nm; at 10 µM; stronger effect = higher value
Chain of 6-phosphogluconate dehydrogenase, decarboxylating (Homo sapiens) (P52209 whole entry, looked up): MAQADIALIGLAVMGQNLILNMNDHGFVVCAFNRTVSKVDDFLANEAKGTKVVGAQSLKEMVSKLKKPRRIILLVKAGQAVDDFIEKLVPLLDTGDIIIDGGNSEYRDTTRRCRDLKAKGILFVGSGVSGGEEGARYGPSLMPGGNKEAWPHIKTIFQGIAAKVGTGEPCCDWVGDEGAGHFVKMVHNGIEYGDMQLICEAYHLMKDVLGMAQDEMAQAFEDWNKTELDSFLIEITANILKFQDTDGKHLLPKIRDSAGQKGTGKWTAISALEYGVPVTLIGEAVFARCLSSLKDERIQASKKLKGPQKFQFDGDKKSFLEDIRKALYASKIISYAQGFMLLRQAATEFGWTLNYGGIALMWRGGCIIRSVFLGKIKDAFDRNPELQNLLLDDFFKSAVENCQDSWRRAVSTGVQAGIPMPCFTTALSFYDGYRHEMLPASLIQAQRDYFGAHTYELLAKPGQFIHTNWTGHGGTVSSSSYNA

[10] = EMT-state selective cytotoxicity in co-culture – imaging, PC-3E GFP, TEM4-18 mCherry, primary screen (AID 1345086;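 active = compounds killing one labelled cell type while sparing the other, by normalised counts and ratio limits, not self-fluorescent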;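 for all read-outs here: cells exposed to compound for 72 h before imaging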;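 for red/green cell ratio (normalised): normalised mesenchymal count divided by normalised epithelial count so high means epithelial killing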); conditions: PC-3E GFP / TEM4-18 mCherry co-culture, imaging cell counts, at 1 µM; for red/green cell ratio (normalised): actives lie on both sides, counts scaled to control wells, 1 = unselective
[11] = MELAS cybrid and Rieske KO viability enhancers – cell-based, MELAS cybrids, Rieske KO mouse fibroblasts, CellTiter-Glo, primary screen (AID 1508586;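 active = mean z-score across replicates of 1.96 or higher in either the MELAS or the Rieske mutant cell line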;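 note: z relative to plate mean and SD of compound and empty wells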); conditions: low glucose
[12] = target: NAD(+) hydrolase SARM1 (Homo sapiens) (UniProt Q6SZW1); assay: blocking NAD cleavage by SARM1 SAM-TIR – cell lysate, NAD-Glo luminescence (AID 1508614;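 active = compound whose remaining NAD level is above about 45 nM, limit read from the data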;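 note: higher remaining NAD means stronger inhibition of SARM1 NADase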); conditions: SAM-TIR HEK293T lysate NADase, at 1 µM, stronger effect = higher value
Chain of NAD(+) hydrolase SARM1 (Homo sapiens) (Q6SZW1 whole entry, looked up, the tested form may be a part): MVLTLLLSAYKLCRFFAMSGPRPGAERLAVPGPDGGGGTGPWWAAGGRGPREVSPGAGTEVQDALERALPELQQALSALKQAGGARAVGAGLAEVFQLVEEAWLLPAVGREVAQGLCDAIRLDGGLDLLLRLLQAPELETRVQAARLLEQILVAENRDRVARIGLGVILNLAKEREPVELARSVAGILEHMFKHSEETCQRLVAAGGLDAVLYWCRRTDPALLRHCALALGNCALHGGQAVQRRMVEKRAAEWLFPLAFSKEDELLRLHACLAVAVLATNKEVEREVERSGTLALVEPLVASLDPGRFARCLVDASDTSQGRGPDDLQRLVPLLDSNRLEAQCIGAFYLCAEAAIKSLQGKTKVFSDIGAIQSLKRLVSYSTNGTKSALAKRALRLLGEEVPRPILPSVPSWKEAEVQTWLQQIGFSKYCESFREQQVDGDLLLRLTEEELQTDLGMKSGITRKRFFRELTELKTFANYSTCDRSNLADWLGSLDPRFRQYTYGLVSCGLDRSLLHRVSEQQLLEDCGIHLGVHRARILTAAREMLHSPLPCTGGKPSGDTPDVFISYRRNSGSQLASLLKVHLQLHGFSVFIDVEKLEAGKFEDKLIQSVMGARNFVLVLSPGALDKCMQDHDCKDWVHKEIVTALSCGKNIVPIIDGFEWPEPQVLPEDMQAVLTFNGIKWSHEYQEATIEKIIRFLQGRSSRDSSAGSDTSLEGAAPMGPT

[13] = target: Mitogen-activated protein kinase 7 (Homo sapiens) (UniProt Q13164); assay: Gal4-ERK5 driven luciferase induction – cell-based, HTS, primary screen (AID 1508626;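 active = luciferase signal above three times the same-plate solvent-only control wells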;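 note: luciferase driven by Gal4-ERK5 fusion binding five Gal4 sites before minimal TATA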); conditions: HeLa Gal4-ERK5 transactivation, 18 h, at 5 µM, stronger effect = higher value
Chain of Mitogen-activated protein kinase 7 (Homo sapiens) (Q13164 whole entry, looked up, the tested form may be a part): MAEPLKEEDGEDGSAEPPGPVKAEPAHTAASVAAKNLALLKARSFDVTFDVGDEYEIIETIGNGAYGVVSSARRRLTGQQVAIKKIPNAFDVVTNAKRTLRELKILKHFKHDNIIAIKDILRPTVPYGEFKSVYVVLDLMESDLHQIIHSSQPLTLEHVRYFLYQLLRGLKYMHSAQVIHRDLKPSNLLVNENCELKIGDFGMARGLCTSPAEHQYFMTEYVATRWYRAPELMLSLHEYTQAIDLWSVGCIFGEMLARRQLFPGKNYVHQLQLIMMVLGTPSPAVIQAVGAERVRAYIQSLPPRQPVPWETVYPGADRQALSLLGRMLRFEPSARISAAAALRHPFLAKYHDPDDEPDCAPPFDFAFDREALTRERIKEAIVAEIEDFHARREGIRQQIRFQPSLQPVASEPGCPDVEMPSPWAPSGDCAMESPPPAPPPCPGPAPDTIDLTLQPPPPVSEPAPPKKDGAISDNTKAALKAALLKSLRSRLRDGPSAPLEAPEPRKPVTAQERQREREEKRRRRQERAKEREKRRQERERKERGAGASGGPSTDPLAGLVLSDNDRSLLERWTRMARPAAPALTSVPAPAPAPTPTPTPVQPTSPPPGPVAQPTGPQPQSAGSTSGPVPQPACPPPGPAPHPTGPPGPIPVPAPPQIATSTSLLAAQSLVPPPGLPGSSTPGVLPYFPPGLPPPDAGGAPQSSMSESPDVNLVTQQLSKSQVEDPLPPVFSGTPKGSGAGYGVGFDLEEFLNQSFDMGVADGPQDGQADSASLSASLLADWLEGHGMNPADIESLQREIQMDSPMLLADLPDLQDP

[14] = tested on: F380Y; assay: BK channel mutant inhibitors and activators – cell-based, U2OS BacMam, thallium flux, beta subunits, selectivity assay, profiling panel (AID 1259406); conditions: U2OS BacMam BK variants, at 30 µM;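 note: initial slope of Thallos dye fluorescence rise after thallium is added; log ratio against the mean of 0.3% DMSO vehicle wells on the same plate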
[15] = tested on: F380Y/beta2Delta; assay: as above; conditions: U2OS BacMam BK variants, at 30 µM
[16] = target: Calcium-activated potassium channel subunit alpha-1 (Homo sapiens) + Leucine-rich repeat-containing protein 26 (Homo sapiens) (UniProt Q12791+Q2I0M4); assay: as above; conditions: U2OS BacMam BK variants, F380Y/Slo1WT/gamma1, at 30 µM
Chain of Calcium-activated potassium channel subunit alpha-1 (Homo sapiens) + Leucine-rich repeat-containing protein 26 (Homo sapiens) (Q2I0M4 whole entry, looked up, one chain of several): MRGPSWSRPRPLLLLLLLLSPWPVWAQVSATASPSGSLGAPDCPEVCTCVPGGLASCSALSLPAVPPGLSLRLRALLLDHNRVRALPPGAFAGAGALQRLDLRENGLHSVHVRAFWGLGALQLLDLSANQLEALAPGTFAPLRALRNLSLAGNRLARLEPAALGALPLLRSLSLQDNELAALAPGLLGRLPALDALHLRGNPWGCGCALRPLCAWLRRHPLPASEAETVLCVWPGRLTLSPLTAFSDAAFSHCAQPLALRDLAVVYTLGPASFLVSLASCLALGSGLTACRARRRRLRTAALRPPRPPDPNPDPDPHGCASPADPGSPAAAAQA

[17] = tested on: R275C; assay: as above; conditions: U2OS BacMam BK variants, at 30 µM
[18] = tested on: R275C/beta1; assay: as above; conditions: U2OS BacMam BK variants, at 30 µM
[19] = tested on: R275C/beta2Delta; assay: as above; conditions: U2OS BacMam BK variants, at 30 µM
[20] = viability loss with induced miR-34 in A549 – imaging, A549 dox-inducible miR-34, nuclei and caspase counts, primary screen (AID 1347080;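 active = compounds whose cell count with miR-34 switched on is under 0.7 times the count with it off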); conditions: A549 miR-34 inducible, Hoechst nuclei count, 48 h
[21] = measured here: epithelial PC-3E GFP cell survival
[22] = measured here: mesenchymal TEM4-18 mCherry cell survival
[23] = MELAS cybrid survival, CellTiter-Glo 48 h, stronger effect = higher value
[24] = Rieske KO mouse fibroblast survival, CellTiter-Glo 72 h
[25] = stronger effect = lower value, cell number ratio, induced over uninduced
[26] = measured here: relative caspase fold change +Dox/-Dox
[27] = measured here: total cells with miR-34 induction, stronger effect = lower value
[28] = measured here: total cells without miR-34 induction

COc1ccc2cc(CCC(C)=O)ccc2c1
inactive: nuclear beta-catenin stimulation ([1]; at 10 µM) 5.3% | insulin secretion stimulation [2] 1.5% | viability decrease [3] -7.2% | tube area decrease [4] -5.2% | GLP1 secretion stimulation [5] 0.4% | inhibition of viability [6] -6.2% | viability decrease (inhibition) [7] 4.5% | inhibition [9] -24.5% | red/green cell ratio (normalised) [10] 1.14 | z-score [11, 23] -0.0447 and 0.0297 and 0.548 | remaining NAD [12] 10 nM | luciferase signal [13] 92 AU | log fold change Tl+ flux [16] -0.0634
1.27: normalised cell number [10, 22]
-0.132 and -0.0567 and -0.121: z-score [11, 24]
3.7%: nuclear beta-catenin stimulation ([1]; stimulation, at 2 µM)
1.12: normalised cell number [10, 21]
active: viability decrease (inhibition) [8] -3.8% | log fold change Tl+ flux [14] -0.158 | log fold change Tl+ flux [15] -0.0818 | log fold change Tl+ flux [17] -0.0871 | log fold change Tl+ flux [18] -0.284 | log fold change Tl+ flux [19] -0.233

CC1=C(C(=O)O)N2C(=O)[C@@H](NC(=O)[C@H](N)c3ccccc3)[C@H]2SC1
active: GLP1 secretion stimulation [5] 22.8%
10900: cell count [20, 28]
1.36: fold change [20, 26]
9200: cell count [20, 27]
0.2%: nuclear beta-catenin stimulation ([1]; stimulation, at 2 µM)
inactive: nuclear beta-catenin stimulation ([1]; at 10 µM) 3.8% | insulin secretion stimulation [2] -0.9% | viability decrease [3] 7.2% | tube area decrease [4] -2.6% | inhibition of viability [6] 24.3% | viability decrease (inhibition) [7] 44.6% | viability decrease (inhibition) [8] 11.8% | inhibition [9] 8.67% | fold change [20, 25] 0.846 | remaining NAD [12] 10 nM | luciferase signal [13] 40 AU | log fold change Tl+ flux [14] -0.036 | log fold change Tl+ flux [15] -0.0767 | log fold change Tl+ flux [16] -0.0298 | log fold change Tl+ flux [17] -0.0778 | log fold change Tl+ flux [18] -0.0268 | log fold change Tl+ flux [19] -0.026

C[C@]12CCC(=O)C=C1CC[C@@H]1[C@@H]2C(=O)C[C@@]2(C)[C@H]1CC[C@]2(O)C(=O)CO
8700 and 9320: cell count [20, 27]
8880 and 10200: cell count [20, 28]
2.11 and 1.06: fold change [20, 26]
inactive: nuclear beta-catenin stimulation ([1]; at 10 µM) -0.9% | insulin secretion stimulation [2] -3.1% | viability decrease [3] -9.9% | tube area decrease [4] 4.3% | GLP1 secretion stimulation [5] -2.4% | inhibition of viability [6] 4.4% | viability decrease (inhibition) [7] 6.5% | viability decrease (inhibition) [8] -2.6% | inhibition [9] 4.09% | fold change [20, 25] 0.98 and 0.917 | z-score [11, 23] 1.14 | remaining NAD [12] 10 nM | luciferase signal [13] 36 AU | log fold change Tl+ flux [14] 0.0198 | log fold change Tl+ flux [15] 0.0238 | log fold change Tl+ flux [16] 0.0148 | log fold change Tl+ flux [17] -0.0438 | log fold change Tl+ flux [18] -0.0165 | log fold change Tl+ flux [19] -0.0316
1.3%: nuclear beta-catenin stimulation ([1]; stimulation, at 2 µM)
-0.104: z-score [11, 24]

COc1cc(NC(C)CCCN)c2ncccc2c1 (centres undefined)
1.34: normalised cell number [10, 22]
0.94: normalised cell number [10, 21]
-0.221 and -0.189 and 1.47: z-score [11, 24]
inactive: nuclear beta-catenin stimulation ([1]; at 10 µM) 1.4% | insulin secretion stimulation [2] 0.4% | tube area decrease [4] 11.2% | GLP1 secretion stimulation [5] 2.7% | viability decrease (inhibition) [8] 47.3% | inhibition [9] -0.957% | red/green cell ratio (normalised) [10] 1.43 | z-score [11, 23] -0.353 and -0.329 and 0.456 | remaining NAD [12] 10 nM | luciferase signal [13] 32 AU | log fold change Tl+ flux [14] -0.0858 | log fold change Tl+ flux [16] -0.0425 | log fold change Tl+ flux [18] 0.0817 | log fold change Tl+ flux [19] 0.0117
active: viability decrease [3] 102% | inhibition of viability [6] 97.2% | viability decrease (inhibition) [7] 71.5% | log fold change Tl+ flux [15] -0.141 | log fold change Tl+ flux [17] -0.164
1.8%: nuclear beta-catenin stimulation ([1]; stimulation, at 2 µM)

c1ccc2c(CC3=NCCN3)cccc2c1
0.86: normalised cell number [10, 22]
1.1%: nuclear beta-catenin stimulation ([1]; stimulation, at 2 µM)
-0.0845 and -0.183 and -0.115: z-score [11, 24]
inactive: nuclear beta-catenin stimulation ([1]; at 10 µM) 0.4% | insulin secretion stimulation [2] -1.7% | viability decrease [3] -2.25% | tube area decrease [4] 20.2% | GLP1 secretion stimulation [5] 2.8% | inhibition of viability [6] -0.7% | viability decrease (inhibition) [7] 19.7% | viability decrease (inhibition) [8] 8% | inhibition [9] -9.35% | red/green cell ratio (normalised) [10] 0.84 | z-score [11, 23] -0.272 and 0.214 and 0.142 | remaining NAD [12] 10 nM | luciferase signal [13] 44 AU | log fold change Tl+ flux [14] -0.0182 | log fold change Tl+ flux [15] -0.014 | log fold change Tl+ flux [16] 0.0291 | log fold change Tl+ flux [17] -0.0401 | log fold change Tl+ flux [18] -0.0378 | log fold change Tl+ flux [19] 0.00508
1.03: normalised cell number [10, 21]

C[C@]12C=CC(=O)C=C1CC[C@@H]1[C@@H]2C(=O)C[C@@]2(C)[C@H]1CC[C@]2(O)C(=O)CO
inactive: nuclear beta-catenin stimulation ([1]; at 10 µM) 0.6% | insulin secretion stimulation [2] -2.5% | viability decrease [3] -21.3% | tube area decrease [4] -13.7% | GLP1 secretion stimulation [5] 0.9% | inhibition of viability [6] -8.2% | viability decrease (inhibition) [7] -6.4% | viability decrease (inhibition) [8] -11.6% | inhibition [9] -6.11% | fold change [20, 25] 0.98 and 0.843 and 0.886 | z-score [11, 23] 0.134 and 0.541 | remaining NAD [12] 10 nM | luciferase signal [13] 28 AU | log fold change Tl+ flux [14] 0.00715 | log fold change Tl+ flux [15] 0.0137 | log fold change Tl+ flux [16] -0.00874 | log fold change Tl+ flux [17] -0.0236 | log fold change Tl+ flux [18] -0.0318 | log fold change Tl+ flux [19] 0.028
0.8%: nuclear beta-catenin stimulation ([1]; stimulation, at 2 µM)
-0.259 and 0.148: z-score [11, 24]
1.65 and 0.777 and 1.15: fold change [20, 26]
10300 and 7950 and 9680: cell count [20, 27]
10500 and 9420 and 10900: cell count [20, 28]
